# From PubChem BioAssay AID686978 (National Center for Advancing Translational Sciences (NCATS), 2013)
# About 64,000 (15%) of roughly 420,000 compounds were called active. Not shown: some 27% with an inconclusive outcome. Calls come from the whole dose curve; as a rule, active = well fitted inhibition curve with a large enough effect; inconclusive = small, poorly fitted or top-dose-only effect; inactive = flat fitted curve, though single readings scatter. A selection follows. Entries that show only a call come without a potency.
# Assay: qHTS for Inhibitors of human tyrosyl-DNA phosphodiesterase 1 (TDP1): qHTS in cells in absence of CPT; note: nearly all actives have a fitted effect of over 55% in size
# Conditions: DT40 Tdp1-/- hTDP1 cells, no CPT, ATP luminescence, 48 h; activity change, negative = growth inhibition: at 46.2 µM (top of the series)
# Outline: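 A cellular qHTS used chicken DT40 cells lacking endogenous Tdp1 but carrying stably transfected human TDP1. Compounds were applied without camptothecin, and cell growth kinetics were judged by ATP-dependent luminescence after ≥48 hr.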
# Potency is the fitted concentration of half-maximal effect.
row,Compound,Potency
1,CN(C)S(=O)(=O)c1cccc(NC(=O)COC(=O)C2(c3ccccc3F)CCCC2)c1,13 µM (active)
2,Cc1cccc(-c2c(NC(=O)c3ccco3)oc3ccc(Cl)cc3c2=O)c1,25.9 µM (active)
3,O=C(CSc1nc2[nH]c(=O)[nH]c(=O)c2s1)Nc1cccc(F)c1,inactive
4,O=C(O)c1cccc(N=NN2CCCCCC2)c1,inactive
5,COc1ccc(CCNC(=O)c2ccc(NC(=O)CC3SC(N4CCCCC4)=NC3=O)cc2)cc1OC (stereo unspecified),inactive
6,Cc1ccc(-c2nn(CCC(=O)Nc3ccc(Cl)c(Cl)c3)c(=O)c3ccccc23)cc1,23.1 µM (active)
7,CC[C@H]1OC(=O)[C@H](C)[C@@H](O[C@H]2C[C@@](C)(OC)[C@@H](O)[C@H](C)O2)[C@H](C)[C@@H](O[C@@H]2O[C@H](C)C[C@H](N(C)C)[C@H]2O)[C@](C)(O)C[C@@H](C)[C@@H]2N[C@@H](COCCOC)O[C@H]([C@H]2C)[C@]1(C)O,inactive
8,COc1cccc(OCc2nnc3n2N=C(c2ccccc2)C(CC(=O)O)S3)c1 (stereo unspecified),inactive
9,CN(C)C(CNC(=O)Cc1ccc([N+](=O)[O-])cc1)c1ccccc1 (stereo unspecified),inactive
10,Cc1nc2ccccc2c(=O)n1NC(=O)c1ccc(Cl)c([N+](=O)[O-])c1,inactive
11,CCc1cnc2c(c1SCC(=O)N1CCC(C)CC1)c(=O)n(C)c(=O)n2C,20.6 µM (active)
12,O=C(NC1CCC(O)CC1)c1ccc(S(=O)(=O)NCc2ccco2)cc1 (stereo unspecified),inactive
13,O=C(O/N=C(/c1ccccc1)c1ccncc1)c1ccccc1[N+](=O)[O-],inactive
14,CC(=O)NC1(c2cccc(F)c2)CCN(CC(=O)NC(C)C)CC1,inactive
15,CN(C(=O)COC(=O)CNC(=O)C12CC3CC(CC(C3)C1)C2)c1ccccc1,inactive
16,CCOc1ccc(CN(Cc2ccco2)S(=O)(=O)c2ccc(-n3cnnn3)c(OC)c2)cc1,16.4 µM (active)
17,O=C1C=C(c2cccc(Cl)c2)C[C@@H](c2ccc(F)cc2)C1,inactive
18,COc1ccc(C2NC(=O)N(C)C3=C2C(=O)N(c2ccc(C(=O)O)cc2)C3)cc1 (stereo unspecified),inactive
19,CCC(C(=O)NC(C)(C)C)n1c(-c2ccccc2)nc2ccccc21 (stereo unspecified),18.4 µM (active)
20,COc1ccc(Cc2nc3ccc(C(=O)N4CCC(N(C)C)C4)cc3o2)cc1 (stereo unspecified),inactive
21,COC(=O)c1ccc(/C=N\n2c(C)nnc2C)cc1,inactive
22,CS(=O)(=O)N1CCCCC1c1cc(C(=O)NCc2ccccc2)no1 (stereo unspecified),inactive

row,Compound,Potency
1,O=C1CCC(=O)N(c2ccccc2)N1,inactive
2,O=C(O)C1CCN(c2ccc([N+](=O)[O-])cc2[N+](=O)[O-])CC1,inactive
3,CN(Cc1ccccn1)Cc1nc(-c2ccc(Cl)cc2)no1,inactive
4,Cc1cccc(Oc2c([N+](=O)[O-])c(=O)n(C)c3ccccc23)c1,inactive
5,COc1ccc(-c2nc3n(c2Br)CCC3)cc1,inactive
6,O=C(Oc1ccc(Br)cc1)c1cccnc1,inactive
7,O=C(NNC(=O)c1cc(S(=O)(=O)N2CCCCC2)ccc1Cl)c1ccccc1O,20.6 µM (active)
8,COc1ccccc1Nc1nc(N)nc(CSC(=S)N2CCOCC2)n1,inactive
9,CCOc1ccc(-n2c(O)c(/C=N/Nc3nnc(C)c(=O)[nH]3)c3ccccc3c2=O)cc1,0.92 µM (active)
10,COc1ccc(C(=O)N2CCC3(CCCN(C(c4ccccc4)c4ccccc4)C3)CC2)cc1,inactive
11,O=C(CN1CCC(O)(c2ccccc2)CC1)Nc1ccc2c(c1)OCCO2,inactive
12,Cc1oc2cc(Br)c(O)c(Br)c2c1C(=O)c1ccccc1,inactive
13,CCOc1ccccc1-c1cc(C(=O)N2CCOCC2)c2ccccc2n1,inactive
14,CN1c2ccc([N+](=O)[O-])cc2C(C)(C)C12C=Cc1cc(C(=O)O)ccc1O2 (stereo unspecified),inactive
15,Cn1c2ccccc2c(=O)c2c(O)cccc21,inactive
16,Cn1c(=O)c2c(nc(NCCc3ccccc3)n2Cc2ccccc2Br)n(C)c1=O,inactive
17,Cc1nn(C)cc1N1C(=O)c2cccc3c(N)ccc(c23)C1=O,inactive
18,CCNC(=O)C1(C)CCCN(C(=O)c2ccc3ccccc3n2)C1 (stereo unspecified),inactive
19,Cc1cc(NC(=O)CS(=O)(=O)c2cn(C)c3ccccc23)no1,inactive
20,O=C(O)CCC(=O)Nc1ccc(N2CCOCC2)cc1,inactive
21,O=S(=O)(Nc1ncccn1)c1ccc(NS(=O)(=O)c2cccc(Cl)c2Cl)cc1,inactive
22,CN(C)CCCNC(=O)c1cc(C(=O)Cc2ccc(Cl)cc2)c[nH]1,inactive

row,Compound,Potency
1,Cc1noc(/C=C/c2ccco2)c1S(=O)(=O)N1CCC(C(=O)Nc2ccc(Cl)cn2)CC1,18.4 µM (active)
2,Oc1ccc(N=Nc2nccs2)c(O)c1,20.6 µM (active)
3,COc1ccc(C(=O)N/N=C(\C)CC(=O)Nc2ccc(Cl)cn2)cc1,inactive
4,CC1(C(=O)O)CCC(C(=O)Nc2ccc(Cl)c(Cl)c2)C1(C)C (stereo unspecified),inactive
5,Cc1ccc(-c2cn3cc(C)ccc3n2)cc1,inactive
6,CCOC(=O)Cn1c2c(c(-c3ccccc3OC)cc1=O)CCCC2,inactive
7,COc1ccc(-c2nc(SCC(=O)N3CCOCC3)n[nH]2)cc1,inactive
8,FC(F)(F)c1cccc(-c2nc(COc3ccc(Cl)cc3Cl)no2)c1,inactive
9,COc1ccccc1CNC(=O)CCn1c(=O)sc2ccccc21,inactive
10,Cn1c(=N)n(CC(O)c2cccs2)c2ccccc21 (stereo unspecified),inactive
11,O=C(NC1CCCCC1)c1cc(C2CC2)on1,inactive
12,COc1ccc(S(=O)(=O)N2CCN(C(=O)c3cccs3)CC2)cc1OC,inactive
13,O=C(NCCc1ccc(Cl)cc1)c1ccc2c(c1)N(Cc1ccc(F)cc1)C(=O)CS2,29.1 µM (active)
14,O=C(COC(=O)c1ccc(S(=O)(=O)N2CCCCCC2)cc1)Nc1ccccc1C(F)(F)F,inactive
15,O=C(COC(=O)c1ccccc1SCC(=O)N1CCCC1)Nc1ccccc1OC(F)F,inactive
16,CC(C)CN(C(=O)CN1CCN(S(=O)(=O)c2ccccc2)CC1)c1c(N)n(CC(C)C)c(=O)[nH]c1=O,inactive
17,Cc1cc(OC(=O)c2ccc(Cl)cc2)cc(=O)n1C,inactive
18,CCOc1ccc(-n2c(SCC(=O)NCc3ccccc3)nc3n[nH]c(C)c3c2=N)cc1,7.31 µM (active)
19,O=C(Nc1ccccc1Cl)c1ccc2nsnc2c1,inactive
20,CC(Sc1nnc(CNC(=O)c2ccccc2F)n1C)C(=O)Nc1nccs1 (stereo unspecified),inactive
21,O=c1oc2ccccc2cc1-c1cn(-c2ccccc2)c(=S)[nH]1,3.26 µM (active)
22,O=C(/C=C/c1ccccc1[N+](=O)[O-])NCC1CCCO1 (stereo unspecified),inactive
